According to PubChem BioAssay:
Activity calls are given as the source filed them. Unless noted, how the calls were made is not given here.

What was measured:
[1] = test system: Wnt5a (protein binding on small-molecule microarray); experiment: Wnt5a binders on small-molecule microarray, primary screen, biophysical, 635/667 nm fluorescence (AID 1142); conditions: 635 nm fluorescence, higher = more signal;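 further: fluorescence read at 667 nm with signal to noise per printed feature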
[2] = cell viability in Huh7 cells, primary screen, cytotoxicity control for HCV replication inhibitor project, CellTiter-Glo luminescence, basal, 48 h (AID 1143); conditions: Huh7 HCV replicon, higher = more signal, called active from +8 up or from −8 down;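 further: Huh7 hepatoma cells carrying a hepatitis C replication reporter with no stimulus; test concentration not given here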
[3] = P. aeruginosa biofilm formation inhibitors, primary screen, PAO1 strain, BacTiter-Glo luminescence, LB-PBS (AID 1144); conditions: 12 h, higher = more signal
[4] = CREB reporter modulators without forskolin, primary screen, cell-based, PC12, CRE-LacZ reporter, unstimulated (AID 1145); conditions: no forskolin, luminescence, 4.5 h, higher = more signal, called active from +8 up or from −8 down
[5] = CREB reporter modulators under forskolin, primary screen, cell-based, PC12, CRE-LacZ reporter, forskolin-stimulated (AID 1146); conditions: luminescence, 4.5 h, higher = more signal, called active from +8 up or from −8 down;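 further: PC12 cells with 6xCRE LacZ reporter stimulated by forskolin 10 µM; beta-galactosidase reporter signal reflecting CREB driven transcription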
[6] = molecular target: Streptavidin (Streptomyces avidinii) (UniProt P22629); experiment: streptavidin binders on small-molecule microarray, primary screen, artefact control for SMM compound annotation, biophysical, 635/667 nm fluorescence (AID 1147); conditions: streptavidin binding, higher = more signal;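 further: signal reflects streptavidin binding to arrayed compounds as a control protein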
Chain of Streptavidin (Streptomyces avidinii) (P22629 whole entry, looked up): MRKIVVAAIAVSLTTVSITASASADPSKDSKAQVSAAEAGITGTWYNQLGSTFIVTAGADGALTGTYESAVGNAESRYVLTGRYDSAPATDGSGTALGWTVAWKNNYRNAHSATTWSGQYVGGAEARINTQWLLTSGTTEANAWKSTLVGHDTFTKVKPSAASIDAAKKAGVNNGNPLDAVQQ

[7] = small-molecule binders of probe aInhba, primary screen, biochemical, small-molecule microarray, 635/667 nm fluorescence (AID 1148); conditions: higher = more signal;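 further: score merges 667nm spot fluorescence with signal-to-noise for antibody binding to printed compounds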
Torsin-1A (Homo sapiens) [8] = molecular target: Torsin-1A (Homo sapiens) (UniProt O14656); experiment: torsin A binders from cell lysate, primary screen, small-molecule microarray, wild-type, 635/667 nm (AID 1149); conditions: COS7 hTOR1A-WT lysate, 635 nm fluorescence, higher = more signal
Chain of Torsin-1A (Homo sapiens) (O14656 whole entry, looked up): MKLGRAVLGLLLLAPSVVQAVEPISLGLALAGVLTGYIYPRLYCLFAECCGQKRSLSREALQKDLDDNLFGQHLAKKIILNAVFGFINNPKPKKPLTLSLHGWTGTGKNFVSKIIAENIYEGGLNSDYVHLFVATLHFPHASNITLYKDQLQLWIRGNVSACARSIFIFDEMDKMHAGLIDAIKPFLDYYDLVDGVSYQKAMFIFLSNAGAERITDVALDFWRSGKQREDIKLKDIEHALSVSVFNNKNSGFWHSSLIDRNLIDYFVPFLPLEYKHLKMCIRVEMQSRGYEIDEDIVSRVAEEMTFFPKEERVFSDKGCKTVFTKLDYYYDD

Torsin-1A (Homo sapiens) [9] = molecular target: Torsin-1A (Homo sapiens) (UniProt O14656); experiment: small-molecule binders of mutant TOR1A in lysate, primary screen, cell lysate, small-molecule microarray, COS7 lysate, 635/667 nm fluorescence (AID 1150); conditions: COS7 hTOR1A mutant lysate, 635 nm fluorescence, higher = more signal;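 further: score pools 667 nm emission and signal to noise measuring lysate protein binding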
[10] = test system: Sonic hedgehog protein (Shh); experiment: small-molecule binders of Shh protein, primary screen, biochemical, small-molecule microarray, 635/667 nm fluorescence (AID 1151); conditions: small-molecule microarray binding, 635 nm fluorescence; higher = more signal;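 further: Shh protein binding to compounds spotted on small-molecule microarray slides; score combines spot fluorescence intensity with signal-to-noise across triplicate slides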
[11] = E. coli DRC41 culture turbidity changes, primary screen, E. coli filamentation inducer project, strain DRC41, OD650, 48 h (AID 1152);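 further: E. coli MC1000 strain DRC41 lacking acrAB efflux pump and sulA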; conditions: E. coli DRC41 (acrAB sulA), higher = more signal, called active from +8 up or from −8 down
[12] = small-molecule binders of probe aLefty1, primary screen, biochemical, small-molecule microarray, 635/667 nm fluorescence (AID 1153); conditions: higher = more signal;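 further: score merges spot fluorescence with signal-to-noise ratio from the scanned slide images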
[13] = PSAC antagonists in infected red cells, primary screen, cell-based, P. falciparum Indochina, OD700, 1 h (AID 1154); conditions: P. falciparum Indochina infected RBC osmotic lysis, higher = more signal, called active from +8 up or from −8 down
[14] = PSAC antagonists in infected red cells, primary screen, cell-based, P. falciparum Indochina, OD700, 2 h (AID 1155);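 further: lysis reports solute entry through the parasite surface anion channel PSAC; channel blockers reduce lysis of infected cells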; conditions: P. falciparum Indochina infected erythrocytes, osmotic lysis OD700; higher = more signal, called active from +8 up or from −8 down
[15] = osmotic lysis modulators in infected erythrocytes, primary screen, PSAC antagonist project, cell-based, P. falciparum Indochina, OD700, 3 h (AID 1156); conditions: higher = more signal, called active from +8 up or from −8 down
[16] = PSAC antagonists in infected red cells, primary screen, cell-based, P. falciparum Indochina, OD700, 18 h (AID 1157); conditions: P. falciparum Indochina infected erythrocytes, osmotic lysis OD700, 18 h; higher = more signal, called active from +8 up or from −8 down
[17] = modulators of S6 phosphorylation in cells, primary screen, cell-based, A549, cytoblot, luminescence, serum-stimulated (AID 1158); conditions: A549 phospho-S6 cytoblot, 5 h, higher = more signal;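 further: serum-stimulated A549 lung adenocarcinoma cells; signal is phosphorylated S6 detected by cytoblot immunostaining with HRP secondary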
[18] = molecular target: NADPH oxidase 2 (Homo sapiens) (UniProt P04839); experiment: NOX2-dependent H2O2 signal modulators, primary screen, NOX inhibitor project, cell-based, HEK293-NOX2, PMA-stimulated, Amplex Red fluorescence (AID 1159); conditions: 45 min, higher = more signal, called active from +8 up or from −8 down; further: test concentration not given here
Chain of NADPH oxidase 2 (Homo sapiens) (P04839 whole entry, looked up): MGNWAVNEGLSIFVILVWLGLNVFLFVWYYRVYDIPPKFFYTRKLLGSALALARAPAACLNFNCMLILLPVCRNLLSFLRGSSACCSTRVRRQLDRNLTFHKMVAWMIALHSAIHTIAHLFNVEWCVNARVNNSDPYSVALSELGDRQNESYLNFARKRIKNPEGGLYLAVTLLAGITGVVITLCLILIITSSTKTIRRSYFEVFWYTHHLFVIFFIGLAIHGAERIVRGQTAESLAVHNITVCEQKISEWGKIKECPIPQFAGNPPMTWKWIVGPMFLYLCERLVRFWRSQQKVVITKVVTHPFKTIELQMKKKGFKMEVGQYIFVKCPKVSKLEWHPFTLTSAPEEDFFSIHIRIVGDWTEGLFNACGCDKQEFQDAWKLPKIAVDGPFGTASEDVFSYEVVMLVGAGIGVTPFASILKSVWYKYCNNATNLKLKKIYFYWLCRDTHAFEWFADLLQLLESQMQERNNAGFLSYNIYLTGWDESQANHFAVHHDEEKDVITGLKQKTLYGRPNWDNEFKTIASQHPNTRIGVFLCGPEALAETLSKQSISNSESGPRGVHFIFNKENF

[19] = molecular target: NADPH oxidase 4 (Homo sapiens) (UniProt Q9NPH5); experiment: NOX4-dependent H2O2 signal modulators, primary screen, NOX inhibitor project, cell-based, HEK293-NOX4, tetracycline-induced, Amplex Red fluorescence (AID 1160); conditions: 45 min, higher = more signal, called active from +8 up or from −8 down
Chain of NADPH oxidase 4 (Homo sapiens) (Q9NPH5 whole entry, looked up): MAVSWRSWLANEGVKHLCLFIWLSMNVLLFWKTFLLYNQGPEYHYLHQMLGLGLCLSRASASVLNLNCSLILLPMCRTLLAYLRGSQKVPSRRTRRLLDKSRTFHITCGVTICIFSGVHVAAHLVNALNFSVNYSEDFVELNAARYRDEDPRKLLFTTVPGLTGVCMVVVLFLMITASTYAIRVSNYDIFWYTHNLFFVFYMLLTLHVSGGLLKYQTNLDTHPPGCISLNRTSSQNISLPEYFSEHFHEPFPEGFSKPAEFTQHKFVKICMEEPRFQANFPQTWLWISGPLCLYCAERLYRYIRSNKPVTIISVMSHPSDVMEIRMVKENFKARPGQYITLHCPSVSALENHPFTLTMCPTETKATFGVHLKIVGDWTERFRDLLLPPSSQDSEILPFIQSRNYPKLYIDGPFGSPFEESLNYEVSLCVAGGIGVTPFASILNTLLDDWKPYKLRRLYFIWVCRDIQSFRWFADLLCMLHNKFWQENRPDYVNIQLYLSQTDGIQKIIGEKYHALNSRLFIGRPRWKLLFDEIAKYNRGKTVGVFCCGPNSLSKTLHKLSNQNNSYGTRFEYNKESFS

[20] = molecular target: NADPH oxidase 5 (Homo sapiens) (UniProt Q96PH1); experiment: NOX5-dependent H2O2 signal modulators, primary screen, NOX inhibitor project, cell-based, HEK293-NOX5, Amplex Red fluorescence (AID 1161); conditions: HEK293-NOX5, ionomycin, 45 min, higher = more signal
Chain of NADPH oxidase 5 (Homo sapiens) (Q96PH1 whole entry, looked up): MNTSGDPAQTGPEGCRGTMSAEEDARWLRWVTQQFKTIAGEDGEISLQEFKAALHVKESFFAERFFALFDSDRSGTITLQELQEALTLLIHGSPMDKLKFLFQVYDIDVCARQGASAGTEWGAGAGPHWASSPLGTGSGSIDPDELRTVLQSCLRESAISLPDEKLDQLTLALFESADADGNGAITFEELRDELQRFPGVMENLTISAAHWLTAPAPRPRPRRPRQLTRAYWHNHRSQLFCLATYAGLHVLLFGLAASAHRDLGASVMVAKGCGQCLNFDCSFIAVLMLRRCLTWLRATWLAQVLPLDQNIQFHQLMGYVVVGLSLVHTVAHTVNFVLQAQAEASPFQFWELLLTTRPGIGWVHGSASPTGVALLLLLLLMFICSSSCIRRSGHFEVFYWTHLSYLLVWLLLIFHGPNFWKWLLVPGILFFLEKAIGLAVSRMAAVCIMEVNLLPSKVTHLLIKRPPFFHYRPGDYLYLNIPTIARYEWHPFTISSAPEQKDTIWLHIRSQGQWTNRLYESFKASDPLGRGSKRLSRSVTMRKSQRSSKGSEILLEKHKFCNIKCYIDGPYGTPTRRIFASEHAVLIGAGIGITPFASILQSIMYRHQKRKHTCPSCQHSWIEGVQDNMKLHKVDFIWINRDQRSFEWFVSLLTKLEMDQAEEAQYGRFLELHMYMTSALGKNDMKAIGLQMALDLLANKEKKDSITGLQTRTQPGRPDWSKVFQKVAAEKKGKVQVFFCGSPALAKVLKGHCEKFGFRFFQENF

Structure (SMILES)	composite z-score [1]	z-score [2]	z-score [3]	z-score [4]	z-score [5]	composite z-score [6]	composite z-score [7]	composite z-score (Torsin-1A (Homo sapiens) [8])	composite z-score (Torsin-1A (Homo sapiens) [9])	composite z-score [10]	z-score [11]	composite z-score [12]	z-score [13]	z-score [14]	z-score [15]	z-score [16]	z-score [17]	z-score [18]	z-score [19]	z-score [20]
O=C1NC(=O)C2C1C=CC(C(O)c1ccccn1)N2Nc1ccc(Cl)cc1Cl (stereo not given)	0.0314	0.203 (inactive)	-0.595 (inactive)	0.0535 (inactive)	-0.0259 (inactive)	1.16	-0.101	-0.117	0.175	-0.517	-0.889 (inactive)	0.121	0.625 (inactive)	0.435 (inactive)	-0.343 (inactive)	0.949 (inactive)	-0.881	-1.39 (inactive)	-4.83 (inactive)	-3.38
COCC(=C=CC[C@@H](O)c1cccc(OCCO)c1)CCO	0.332	-0.35 (inactive)	0.65 (inactive)	-0.205 (inactive)	0.671 (inactive)	0.105	0.0051	1.96	0.675	1.23	0.355 (inactive)	0.0091	2.3 (inactive)	0.152 (inactive)	0.691 (inactive)	0.135 (inactive)	-0.094	-0.274 (inactive)	-0.761 (inactive)	-0.334
C=CCC(OC(C)=O)[C@@H]1[C@@H](N(Cc2cc3ccccc3o2)C(=O)c2ccc(-c3ccccc3)cc2)c2cc(OCCCO)ccc2N1C(=O)Cc1ccc(OC)cc1 (stereo not given in full)	-0.138	0.0567 (inactive)	0.263 (inactive)	1.09 (inactive)	0.289 (inactive)	-0.0182	-0.0736	-0.592	-0.324	0.366	-1.14 (inactive)	-0.0547	0.702 (inactive)	0.701 (inactive)	0.365 (inactive)	0.703 (inactive)	0.3	-0.0713 (inactive)	-0.918 (inactive)	1.09
CCCCNC(=O)c1ccc(C#C[Si](C(C)C)(C(C)C)C(C)C)c(OC(C)=O)c1	0.268	-0.915 (inactive)	-0.084 (inactive)	0.223 (inactive)	0.184 (inactive)	1.04	-0.187	0.598	0.216	1.74	-0.52 (inactive)	-0.0518	0.964 (inactive)	0.272 (inactive)	0.551 (inactive)	0.158 (inactive)	0.152	1.26 (inactive)	0.355 (inactive)	0.458
CCN(CC)c1ccc(N2CC=CC34O[C@@H]5/C=C\CCC(C)OC(=O)C5[C@H]3C(=O)N(C(C)CO)[C@@H]4C2=O)cc1 (stereo not given in full)	-0.0075	0.269 (inactive)	0.515 (inactive)	0.87 (inactive)	0.46 (inactive)	-0.417	-0.0986	-0.0697	-0.116	0.808	1.23 (inactive)	-0.196	0.946 (inactive)	-0.227 (inactive)	0.987 (inactive)	0.304 (inactive)	-0.276	0.33 (inactive)	-0.619 (inactive)	1.69
CN1C(=O)C2C=CC(C(O)c3cc(C(F)(F)F)cc(C(F)(F)F)c3)N(NC(=O)OC(C)(C)C)C2C1=O (stereo not given)	0.135	-2.4 (inactive)	0.999 (inactive)	0.0467 (inactive)	0.587 (inactive)	1.6	0.29	0.49	1.32	0.433	-1.13 (inactive)	0.363	-0.0698 (inactive)	0.118 (inactive)	-0.548 (inactive)	1.2 (inactive)	-0.636	-0.694 (inactive)	-1.47 (inactive)	1.5
C=CCC(OC(C)=O)[C@@H]1[C@@H](N(Cc2ccc(-c3ccccc3)cc2)C(=O)Cc2ccc(F)cc2)c2cc(OCCCO)ccc2N1C(=O)Cc1ccc2ccccc2c1 (stereo not given in full)	0.261	0.189 (inactive)	-0.59 (inactive)	0.367 (inactive)	0.997 (inactive)	0.612	0.038	-0.194	-0.0043	-0.0096	0.882 (inactive)	0.0774	1.84 (inactive)	0.791 (inactive)	-0.205 (inactive)	0.381 (inactive)	-0.199	0.587 (inactive)	0.512 (inactive)	1.88
CC(C)[Si]1(C(C)C)OCc2cc(-c3ccc(-c4ccc(Cl)c(Cl)c4)o3)nc(CCc3ccccc3)c21	0.0947	-1.53 (inactive)	-0.612 (inactive)	-0.0247 (inactive)	1.6 (inactive)	-0.884	-0.179	-0.696	-0.436	0.3	0.785 (inactive)	-0.239	1.58 (inactive)	-0.0088 (inactive)	-0.263 (inactive)	-1.01 (inactive)	0.353	0.69 (inactive)	0.187 (inactive)	-0.402
